The values below come from ChEMBL document CHEMBL1157539, “Thousands of chemical starting points for antimalarial lead identification” (Nature, 2010).

Common to all, as to format: functional
Assay [1] deals with Plasmodium falciparum. Kind of assay: GSK_TCMDC: Inhibition of Plasmodium falciparum 3D7 in whole red blood cells, using parasite LDH activity as an index of growth. Test compounds present at 2uM.
For assay [2], the system named is Plasmodium falciparum. Kind of assay: GSK_TCMDC: Inhibition of Plasmodium falciparum Dd2 in whole red blood cells, using parasite LDH activity as an index of growth. Test compounds present at 2uM.
A further assay deals with HepG2. As to the kind of experiment: GSK_TCMDC: Percent inhibition of human HepG2 cell line. Test compounds present at 10uM.

Molecules are shown by their SMILES.

Consider `Cc1ccc2nc3c(cc(C(=O)NCCc4ccccc4)c(=N)n3CCCOC(C)C)c(=O)n2c1`, for which the Inhibition with Plasmodium falciparum [1] was 96%; in the assay on Plasmodium falciparum [2], 12%; in the assay on HepG2, 15%.
For `N#CCCN1CCN(Cc2cccc(-c3ccc(-c4nc5cc(F)ccc5[nH]4)cc3)c2)CC1.O=C(O)C(F)(F)F`, in that order: 100%, 35% and 18%.
For `CCCCCC(NCCCC)c1ccc(OCCOc2ccc(C(CCCCC)NCCCC)cc2)cc1.Cl` (stereo not drawn), the figures for the Inhibition in the assay on Plasmodium falciparum [1], in the assay with Plasmodium falciparum [2] and in the assay with HepG2 were 88%, 96% and 99%, respectively.
In the case of `Cc1cccc2nc(-c3cccc(-c4ccc(C(=O)N5CCCCC5C(C)O)cc4)c3)[nH]c12` (stereo not drawn), the values for the Inhibition in the assay on Plasmodium falciparum [1], with Plasmodium falciparum [2] and in the assay on HepG2 were 100%, 91% and 26%, respectively.
For `CC1CN(Cc2cccc(F)c2)CCN1c1ccc(NC(=O)c2ccc(F)cc2)cc1.O=C(O)C(F)(F)F` (stereo not drawn), the Inhibition came out at 96% with Plasmodium falciparum [1], 92% in the assay with Plasmodium falciparum [2] and 0% in the assay on HepG2.
For `O=C(NC1CC1)c1ccc(N2CCOc3ccc(Cl)cc32)s1`, in that order: 94%, 73% and 8%.
The corresponding values for `[O-][S+]1c2ccccc2Sc2ccccc21` are 99%, 0% and 48%.
The corresponding values for `COc1ccc(NC(=O)Nc2cc(C)nc3cccnc23)cc1Cn1ccnc1` are 100%, 41% and 12%.
For the compound `CN(C)Cc1cccc(CNC(=O)c2sccc2OCc2ccc(Cl)cc2)c1`, the Inhibition in the assay on Plasmodium falciparum [1] is listed as 90%; with Plasmodium falciparum [2] it was 88%; in the assay with HepG2 it was 7%.
Regarding `Cl.N=C(N)NN=Cc1c2ccccc2c(Cl)c2ccc(Cl)cc12`, the Inhibition in the assay with Plasmodium falciparum [1] is recorded as 98%; with Plasmodium falciparum [2] it was 89%; in the assay with HepG2, 97%.
With `C=CCOC(=O)N1CCC(CNCc2cccc(-c3ccc(-c4nc5cccc(C)c5[nH]4)s3)c2)C1.O=C(O)C(F)(F)F` (stereo not drawn), the Inhibition in the assay with Plasmodium falciparum [1] came out at 100%; in the assay with Plasmodium falciparum [2], 82%; in the assay with HepG2 it was 11%.
As for `COc1ccccc1Cn1ccnc1SCC(=O)Nc1cccc(C(F)(F)F)c1`, the results for the Inhibition with Plasmodium falciparum [1], in the assay on Plasmodium falciparum [2] and in the assay with HepG2 were 86%, 73% and 0%, respectively.
For `CS(=O)(=O)N1CC2(CCN(CCC(NC(=S)Nc3ccccc3)c3ccc(Cl)c(Cl)c3)CC2)c2ccccc21` (stereo not drawn), in that order: 98%, 80% and 24%.
Turning to `CC(C)CCNCc1ccc(OCc2cccc(COc3ccc(CNCCC(C)C)cc3I)c2)c(I)c1.Cl`, the Inhibition in the assay with Plasmodium falciparum [1] is recorded as 91%; with Plasmodium falciparum [2], 49%; in the assay with HepG2, 99%.
The corresponding values for `O=C(/C=C/c1ccc(C(F)(F)F)cc1)NCCCCCN1CCN(C(=O)Nc2ccc(Cl)cc2)CC1` are 88%, 0% and 37%.
For `Cc1nc2ccccc2c(O)c1-c1ccc(Cl)cc1`, in that order: 93%, 91% and 0%.
For `Cl.Nc1cc(C(F)(F)F)ccc1Cl`, in that order: 97%, 0% and 8%.
With `Cc1cccc2nc(-c3cccc(-c4ccc(NC(=O)C5CCCO5)cc4)c3)[nH]c12` (stereo not drawn), the Inhibition in the assay on Plasmodium falciparum [1] is listed as 91%; with Plasmodium falciparum [2], 13%; with HepG2, 10%.
For `Cc1c(S(=O)(=O)Nc2cccc(CCN3CCCCC3CCN3CCCC3)c2)sc2ccc(Cl)cc12` (stereo not drawn), in that order: 93%, 10% and 22%.
Take `CCCc1cc(OC)c(CC2c3cc(O)c(C)cc3CCN2C)cc1OC.Cl` (stereo not drawn): the Inhibition with Plasmodium falciparum [1] is 99%; with Plasmodium falciparum [2], 89%; with HepG2, 32%.
As to `CN(C)S(=O)(=O)c1ccc(C(=O)N(c2nc(-c3ccccc3)cs2)C2CCCCC2)cc1`, the Inhibition in the assay with Plasmodium falciparum [1] turned out to be 98%; in the assay with Plasmodium falciparum [2] it was 46%; with HepG2 it was 7%.
The corresponding values for `Cc1ccc(NC(=O)Nc2ccc(Cl)c(C(F)(F)F)c2)cc1-c1ccc(C(=O)Nc2ccncc2)cc1` are 99%, 99% and 77%.
On to `CC1(C)N=C(N)N=C(N)N1OCc1cc(Cl)c(CON2C(N)=NC(N)=NC2(C)C)cc1Cl`, for which the Inhibition turned out to be 94% with Plasmodium falciparum [1], 77% in the assay on Plasmodium falciparum [2] and 21% in the assay with HepG2.
For `C[C@H](NC(=O)c1c(OC2CN(C(c3ccccc3)c3ccccc3)C2)c(-c2ccccc2)nc2ccccc12)C1CCCCC1`, in that order: 92%, 74% and 0%.
For `COc1ccc(CNC2CCN(C)CC2)cc1-c1ccc(S(=O)(=O)NCc2ccccc2)c(C)c1.O=C(O)C(F)(F)F`, in that order: 100%, 98% and 81%.
As to `CC(=O)Oc1c(C2C=CCCC2)c(OC(C)=O)c2ccccc2c1OC(C)=O` (stereo not drawn), the values for the Inhibition in the assay with Plasmodium falciparum [1], in the assay with Plasmodium falciparum [2] and with HepG2 were 95%, 79% and 10%, respectively.
In the case of `CC1CCCN(c2ccc(NC(=O)c3cccs3)cc2[N+](=O)[O-])C1` (stereo not drawn), the Inhibition in the assay with Plasmodium falciparum [1] came to 96%; in the assay with Plasmodium falciparum [2], 96%; with HepG2, 14%.
As to `CC(C)N1CCC(NC(=O)N2CCCN(c3ncnc4cc(-c5ccc(Cl)cc5)sc34)CC2)CC1.O=C(O)C(F)(F)F`, the Inhibition with Plasmodium falciparum [1] was found to be 81%; in the assay with Plasmodium falciparum [2], 7%; with HepG2, 6%.
The corresponding values for `CC(C)(C)Nc1nc(Nc2cccc([N+](=O)[O-])c2)nc(-n2ccnc2)n1` are 98%, 41% and 10%.
For `Cc1nc(C)c(-c2ccc(Br)cc2)c(O)c1Br`, the Inhibition is given as 98% in the assay on Plasmodium falciparum [1], 95% with Plasmodium falciparum [2] and 9% in the assay on HepG2.
For the compound `CC(C)c1sc(N2CCCCC2)nc1C(=O)Nc1ccc(F)cc1C(F)(F)F.O=C(O)C(F)(F)F`, the Inhibition came to 100% with Plasmodium falciparum [1], 98% with Plasmodium falciparum [2] and 0% in the assay on HepG2.
